Reference: PubChem BioAssay
Active and inactive are the calls of the source.

What follows are compounds tested on XIP peptide (Xip251-270) binding (assay: XIP fragment 251-270 binding compounds – biochemical, small-molecule microarray, fluorescence 635/667 nm, 0.1 µg/mL protein, primary screen (AID 1182)). Conditions: fluorescent protein binding, 635 nm, higher = more signal, called active from +8 up or from −8 down.

Composite z-score, inactive:
CC(C)N1CC=CC23O[C@@H]4/C=C\CCCOC(=O)C4[C@H]2C(=O)N(CCCCCO)[C@@H]3C1=O (stereo partly specified) -0.301, [N-]=[N+]=NCc1ccccc1C[C@@]1(C(=O)O)N=C(c2ccc(OCCCO)cc2)O[C@@H]1c1ccccc1N=[N+]=[N-] -0.321, CO[C@H]1COC(=O)[C@H](C)NC(=O)CC=C[C@@H](C)[C@H](NS(=O)(=O)c2ccc(C)cc2)COC(=O)CC=C[C@@H]1C -0.132, CC(c1ccccc1)C(O)C1C=CC2C(=O)N(C)C(=O)C2N1N(c1ccccc1)c1ccccc1 (stereo unspecified) 0.0311, CO[C@H]1COC(=O)[C@@H](C)NC(=O)CC=C[C@@H](C)[C@H](OC)COC(=O)CC=C[C@@H]1C 0.649, COc1ccc(CCN2C(=O)[C@@]3(c4ccc([N+](=O)[O-])cc4)CC(=O)N(CC45CC6CC(CC(C6)C4)C5)[C@@H]3c3ccc(CO)cc32)cc1 -0.038, O=C1C[C@@](C(=O)NCCN2CCOCC2)(c2ccc([N+](=O)[O-])cc2)[C@@H](c2ccc(CO)cc2)N1C1CCCCC1 1.01, C[C@@H]1CC[C@H]2C(=O)N3[C@@H](CC[C@@H](C)[C@@H]3c3cccc(N4CCOCC4)c3)C(=O)N2[C@H]1c1cccc(N2CCOCC2)c1 0.66, C#CCCCON=C1C[C@@H](O)[C@@H](O)[C@@H]2[C@@H]3C(=O)N(Cc4ccc5c(c4)OCO5)C(=O)[C@@H]3CC[C@H]12 0.892, CCOC(=O)C[C@H]1[C@H](OC(=O)Cc2ccc3c(c2)OCO3)[C@@H](NC(=O)CC(C)C)c2cc(OCCCO)ccc2N1C(=O)c1ccccc1 0.443, Cc1ccc(S[C@]2(C(=O)O)CC(=O)N(Cc3ccccc3)[C@@H]2c2ccc(CO)cc2)cc1 -0.242, Cc1ccc(S[C@]2(C(=O)NC(C)C)CC(=O)N(Cc3cc(C(F)(F)F)cc(C(F)(F)F)c3)[C@@H]2c2ccc(CO)cc2I)cc1 0.351, COC(=O)C1=C(C)N(Cc2ccccc2)c2c(C(=O)OC)c(C(=O)OC)c(C(=O)OC)c(=O)n2[C@@H]1c1ccccc1 0.17, C=C(CCCC)/C(=C/C[C@@H](OC(=O)c1ccncc1)c1ccc(CO)o1)c1cnc2ccccc2c1 0.518, CN(C)c1ccc(C(O)C2C=CC3C(=O)NC(=O)C3N2Nc2ccc(Cl)cc2Cl)cc1 (stereo unspecified) -0.0906, CC(C)(C)OC(=O)CC[C@]1(C(=O)NCCN2CCOCC2)N=C(c2ccc(OCCCO)cc2)O[C@H]1c1ccccc1CN=[N+]=[N-] 1.16, COc1cc2c(cc1OC)CN(C(=O)[C@H]1[C@@H]3C(=O)O[C@@H](c4ccccc4)[C@@H](c4ccccc4)N3[C@@H](c3ccc(O)cc3)[C@]13C(=O)Nc1ccc(C#CC4(O)CCCCCC4)cc13)CC2 3.38, Cc1ccc(N2C(=O)c3ccccc3[C@](C)(C(=O)NCC(C)C)[C@@H]2c2ccc(CO)cc2)nc1 -0.223, CCOC(=O)C[C@H]1[C@H](OC(=O)c2ccccc2-c2ccccc2)[C@@H](NC(=O)c2ccc(-c3ccccc3)cc2)c2cc(OCCCO)ccc2N1C(=O)Cc1ccc(OC)cc1 0.617, COc1cccc([C@@H]2[C@@H](C)CC[C@H]3C(=O)N(C)[C@@H](C(C)C)C(=O)N23)c1 -0.297, CO[C@@H]1COC(=O)CC=C[C@H](C)COC(=O)[C@H](Cc2ccccc2)NC(=O)CC=C[C@H]1C 0.717, C=CCN1C(=O)[C@@]2(O[C@@H](CCn3cc([C@H](O)c4ccccc4)nn3)[C@H]([Si](C)(C)c3ccc(OC)cc3)[C@H]2C)c2cc(N3CCOC3=O)ccc21 0.0505, O=C(O)[C@@H]1Cc2c([nH]c3ccccc23)[C@@H](c2ccccc2)N1 0.0176, CC(=O)Nc1ccc([C@H]2[C@H](C)CC[C@H]3C(=O)N4[C@@H](CC[C@@H](C)[C@@H]4c4ccc(NC(C)=O)cc4)C(=O)N32)cc1 1.46, C=CCOC(=O)[C@@H]1[C@H]2C(=O)O[C@H](c3ccccc3)[C@H](c3ccccc3)N2[C@H](c2ccc(OCCOC(=O)[C@H]3C[C@H]4C(=O)N5CCC[C@H]5C(=O)N4[C@H]3c3ccc(O)cc3)cc2)[C@@]12C(=O)Nc1ccccc12 1.22, O=C1NC(=O)C2C1C=CC(C(O)C=Cc1ccc([N+](=O)[O-])cc1)N2Nc1ccccn1 (stereo unspecified) 0.433, COc1cc(Cc2cc3c(c(CCc4ccccc4)n2)[Si](C(C)C)(C(C)C)OC3)cc(OC)c1OC -0.521, CCCCCCc1nc(-c2cc(C)c(OC)c(C)c2)cc2c1[Si](C(C)C)(C(C)C)O[C@H]2c1ccccc1 -0.408, CO[C@H]1COC(=O)[C@H](C)COC(=O)[C@H](Cc2ccccc2)NC(=O)CC=C[C@H]1C -0.454, CO[C@H]1COC(=O)CC=C[C@@H](C)COC(=O)[C@@H](C)NC(=O)CC=C[C@@H]1C 0.89, COC(=O)[C@@]1(Cc2ccccc2CN=[N+]=[N-])N=C(c2ccc(OCCCO)cc2)O[C@H]1c1ccccc1N=[N+]=[N-] 0.413, C#CCNC(/C=C/c1ccccc1)CO (stereo unspecified) -0.447, CO[C@H]1COC(=O)CC=C[C@H](C)COC(=O)[C@@H](OCc2ccccc2)C=C[C@@H]1C 0.225, C[N+](C)(C)CCCCNC(=O)[C@H]1C[C@H]2C(=O)NCC(=O)N2[C@H]1c1cccc(OCCO)c1 1.88, O=C1O[C@@H](c2ccccc2)[C@@H](c2ccccc2)N2[C@@H](c3ccc(OCCO)cc3)[C@]3(C(=O)Nc4ccc(C#CCCO)cc43)[C@@H](C(=O)N3CCN(c4ncccn4)CC3)[C@H]12 0.42, C=C(C)[C@@H]1CC=C(C(O)C2C=CC3C(=O)NC(=O)C3N2Nc2ccccn2)CC1 (stereo partly specified) 0.745
